# Measurements as given in publication PMC4336329 (PLoS ONE, 2015).
# Out of some 310,000 compounds screened, about 14,000 (4.5%) showed an effect of 50% or more. Effects have a minus sign here. For the sample, strong results were picked, then their nearest neighbours and some compounds at random.
# Target: human ether-à-go-go-related gene (hERG) potassium channel (human, UniProt Q12809)
# Experiment: primary screen, population patch clamp on CHO cells stably expressing hERG; higher = less effect of the substance
# 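Further: peak tail current of the secondary pulse compared with the same well before compound.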
# Chain of human ether-à-go-go-related gene (hERG) potassium channel (Q12809 whole entry, looked up): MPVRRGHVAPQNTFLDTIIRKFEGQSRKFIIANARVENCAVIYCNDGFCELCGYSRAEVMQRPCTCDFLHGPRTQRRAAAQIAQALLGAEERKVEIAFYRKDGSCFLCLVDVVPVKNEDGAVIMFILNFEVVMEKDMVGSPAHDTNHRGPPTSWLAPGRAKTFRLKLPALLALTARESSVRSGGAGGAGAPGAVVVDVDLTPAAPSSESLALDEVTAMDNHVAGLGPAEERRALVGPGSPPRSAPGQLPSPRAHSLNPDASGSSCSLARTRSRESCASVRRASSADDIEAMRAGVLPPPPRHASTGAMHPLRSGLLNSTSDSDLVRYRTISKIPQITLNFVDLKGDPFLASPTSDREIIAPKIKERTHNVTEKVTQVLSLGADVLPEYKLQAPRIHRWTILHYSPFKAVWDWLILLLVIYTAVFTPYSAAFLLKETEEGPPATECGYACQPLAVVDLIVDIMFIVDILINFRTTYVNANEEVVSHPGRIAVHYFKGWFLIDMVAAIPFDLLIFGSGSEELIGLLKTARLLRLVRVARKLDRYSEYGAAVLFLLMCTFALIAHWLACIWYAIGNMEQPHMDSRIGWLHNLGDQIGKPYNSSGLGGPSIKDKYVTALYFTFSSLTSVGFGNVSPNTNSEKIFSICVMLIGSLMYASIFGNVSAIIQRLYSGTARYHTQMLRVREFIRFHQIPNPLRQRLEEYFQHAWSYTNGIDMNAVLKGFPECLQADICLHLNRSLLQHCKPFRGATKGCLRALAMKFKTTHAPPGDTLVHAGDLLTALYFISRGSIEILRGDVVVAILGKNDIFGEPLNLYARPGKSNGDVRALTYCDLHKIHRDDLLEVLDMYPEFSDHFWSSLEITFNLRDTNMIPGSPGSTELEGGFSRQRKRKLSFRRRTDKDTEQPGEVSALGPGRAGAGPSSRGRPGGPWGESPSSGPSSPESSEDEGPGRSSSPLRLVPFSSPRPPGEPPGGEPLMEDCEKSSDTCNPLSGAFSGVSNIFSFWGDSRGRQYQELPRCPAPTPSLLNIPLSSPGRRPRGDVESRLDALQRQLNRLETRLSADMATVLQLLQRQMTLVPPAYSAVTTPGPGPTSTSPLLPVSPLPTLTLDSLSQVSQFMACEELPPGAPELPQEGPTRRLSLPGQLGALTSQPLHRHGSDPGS
row,SMILES,"hERG current change (%, negative = inhibition) at 10uM"
1,Cc1cccc(-c2nc3ccc(C(=O)NCCN4CCN(C)CC4)cc3nc2-c2cccc(C)c2)c1,-11.7%
2,COc1cc(/C=N/NC(=O)Cc2ccccc2)cc(OC)c1OC,8.74%
3,CCOc1ccccc1OCCCOc1ccc(C)cc1Br,7.97%
4,CC1=CC(C/C(C)=C/COc2ccc3ccc(=O)oc3c2)OC1=O (stereo not drawn),2.36%
5,O=C(O)c1ccc2c(c1)C(=O)N(c1cccc(S(=O)(=O)Nc3cccc(C(F)(F)F)c3)c1)C2=O,21.1%
6,Cc1ccc(-c2nn(-c3cccc(F)c3)cc2CNCCc2ccncc2)o1,-53.6%
7,Cc1ccc(C)c(NC(=S)NNC(=O)c2csc(C)c2C)c1,1.72%
8,Cc1cccc(OCC(O)Cn2c(=N)n(Cc3ccccc3)c3ccccc32)c1.Cl (stereo not drawn),-71%
9,CCOC(=O)C(=NC(C)CC)NNc1cccc(C(F)(F)F)c1 (stereo not drawn),-1.86%
10,CC(C)c1cccc(C(C)C)c1OCCCCN1CCCC1,-22.7%
11,COc1ccc2c(c1)cc1n2CCN=C1NCCO.Cl,-10.2%
12,Cl.O=C(NCCCN1CCOCC1)c1ccc(Cl)c(S(=O)(=O)N2CCCCCC2)c1,-50.6%
13,COc1cc(OC)c(C2=NOC(C(=O)N3CCN(C(=O)c4ccco4)CC3)C2)cc1Cl (stereo not drawn),-35.3%
14,COc1cccc(CNc2nc3ccccc3n2CCN2CCCCC2)c1OC,-63.6%
15,COc1cc(C2C(C(=O)c3ccc(C)o3)=C(O)C(=O)N2Cc2cccnc2)ccc1O (stereo not drawn),10.9%
16,CC(=O)Nc1ccc(NC(=O)C(C)N(C)CC(=O)Nc2ccccc2Br)cc1 (stereo not drawn),8.29%
17,COc1ccc(-c2cc(NCc3ccccn3)n3ncnc3n2)cc1,-23.5%
18,Cc1ccc(CN(C(=O)c2ccco2)C(C(=O)NC2CCCC2)c2cccnc2)cc1 (stereo not drawn),-1.98%
19,Fc1ccc(Cn2nnnc2C(c2cccs2)N2CCCCCC2)cc1 (stereo not drawn),-11.2%
20,Cc1ccc(-c2noc(CN3C(C)CCCC3C)n2)cc1 (stereo not drawn),2.64%
21,CCN1/C(=C\C=C2\C(=O)N(C)C(=S)N2C)Sc2ccccc21,24%
22,O=C(c1ccc(N2CCN(C3CC(=O)N(Cc4cccs4)C3=O)CC2)cc1)c1cccnc1 (stereo not drawn),-73.5%
23,Cc1ccccc1NC(=O)CSc1nc2ccccc2c(=O)n1C,1.39%

row,SMILES,"hERG current change (%, negative = inhibition) at 10uM"
1,Cc1csc2nc(COC(=O)c3cccc(N(C)C)c3)cc(=O)n12,-32.5%
2,O=C1CCc2cc(S(=O)(=O)NCc3ccccc3Cl)ccc2N1,-23.4%
3,c1ccc(C2CCC(N3CCC(N4CCCCC4)CC3)CC2)cc1 (stereo not drawn),10.8%
4,CC1CCCCN1CC(=O)Nc1ccc(Oc2ccccc2)cc1.Cl (stereo not drawn),-50.7%
5,Cc1ccc(/C=N/NC(=O)c2ccco2)s1,-2.98%
6,O=C(Cn1cnc2c(nnn2Cc2ccccc2)c1=O)NCc1ccccc1Cl,5.76%
7,CC1=NNC(=O)C1CC(=O)N/N=C/C(Br)=C/c1ccccc1 (stereo not drawn),9.09%
8,CC(=O)n1cc([C@H]2C=C(C(=O)N3CCOCC3)O[C@@H](OCc3ccc(CO)cc3)C2)c2ccccc21,-55.2%
9,OCC1(CCOc2ccccc2)CCN(C2Cc3ccccc3C2)CC1,-72.8%
10,O=C(c1cc(F)ccc1F)C1CCCN(Cc2cc(Cl)ccc2O)C1 (stereo not drawn),0.916%
11,C/C=C/c1ccc(OCCOc2cccc3cccnc23)c(OC)c1,20.3%
12,Cc1cc(=O)[nH]c(/N=C(\N)Nc2ccc(SC(F)F)cc2)n1,-15.8%
13,COc1cc(OC)cc(-c2c(-c3cccs3)c3cc(-c4ccn[nH]4)ccc3n2C)c1,7.72%
14,Cc1cc(Br)ccc1NC(=O)CN1CCN(c2ccccn2)CC1,-71.5%
15,Cc1ccc(-c2cn3nc(C)c(C)nc3n2)cc1,-6.47%
16,Cc1nc2c(-c3ccc(F)cc3)c(C)nn2c(C)c1CCC(=O)N1CCC2(CC1)OCCO2,-67.8%
17,OCC1(Cc2ccc(F)cc2)CCCN(Cc2ccc(F)cc2Cl)C1 (stereo not drawn),-2.59%
18,Nc1ccc(C(=O)N2CCN(S(=O)(=O)/C=C/c3ccccc3)CC2)cc1[N+](=O)[O-],-43.9%
19,COC(=O)C1=C(c2ccc(F)cc2F)C[C@@H]2CC[C@H]1N2C(=O)NCc1ccc(F)cc1,-46.4%
20,CCOC(=O)CSc1nnc(NC(=O)NC(C)C)s1,5.74%
21,COc1ccc(C(=O)NC(Nc2ccc(C)cc2)C(Cl)(Cl)Cl)cc1 (stereo not drawn),-0.867%
22,CCOC(=O)[C@H]1[C@H]2COc3ccc(Cl)cc3[C@@H]2N2C(=O)CN(Cc3ccc(Cl)cc3)C(=O)[C@@]12C,2.8%
23,COc1ccc(C2=NS(=O)(=O)N(C)C(C(=O)Nc3ccc(OC)c(OC)c3)=C2)cc1,-11.9%

row,SMILES,"hERG current change (%, negative = inhibition) at 10uM"
1,C/C=C/c1ccc(OCC(=O)O)c(OC)c1,12.4%
2,CN1C(=O)Cc2cc(S(=O)(=O)N3CCN(c4ccc(Cl)cc4)CC3)ccc21,-2.2%
3,C=CCn1c(=N)n(CC(O)c2ccco2)c2ccccc21.Cl (stereo not drawn),-23.1%
4,Cc1ccc(C(=O)N2CCN(c3ccc(Cl)cc3)CC2)cc1,-61.1%
5,CC(Sc1nncn1-c1ccccc1)C(=O)Nc1cccc([N+](=O)[O-])c1 (stereo not drawn),-17.2%
6,Cc1ccc(-n2c3nc(=O)[nH]c(=O)c-3cc3cc([N+](=O)[O-])ccc32)cc1C,-26.9%
7,CC(=O)NCCn1c(SCC(=O)c2ccc(Cl)cc2)nc2ccccc2c1=O,-4.33%
8,O=c1cc(CCl)[nH]c2nc3ccccc3n12,-6.02%
9,COc1cc(OC)cc(-n2nnnc2SCC(=O)Nc2nc3c(s2)CCCC3)c1,7.1%
10,Cc1ccccc1/C=C\c1nc2ccccc2c(=O)[nH]1,10.5%
11,COc1cc(C2Nc3cccc4cccc(c34)N2)ccc1OC(C)=O,11.2%
12,CC1c2c([nH]c3ccccc23)CCC1C(=O)O (stereo not drawn),22.4%
13,N#Cc1ccc(Oc2nc(Nc3ccc(F)cc3)nc(N3CCCC3)n2)cc1,1.63%
14,CCOC(=O)N1CCN(C(=O)C2CCN(C(=O)c3ccc([N+](=O)[O-])cc3)CC2)CC1,-72%
15,CCN(Cc1ccc(NC(C)=O)cc1)CC1CCCN(CCc2cccc(OC)c2)C1 (stereo not drawn),-30.3%
16,CCC(C)NC(=O)[C@H]1N2C(=O)c3ccccc3C2SC1(C)C (stereo partly drawn),12.8%
17,CCCOc1ccc(N2C(=O)CC(N(CCc3ccc(OC)c(OC)c3)C(=O)c3ccccc3)C2=O)cc1 (stereo not drawn),-74.9%
18,CCn1c(CN2CCN(CCO)CC2)nc2ccccc21,5.04%
19,CC(=O)c1ccccc1OCC(O)CN1CCN(c2ccccn2)CC1.Cl (stereo not drawn),-39%
20,OC(COc1ccccc1)CN1CCN(C(c2ccccc2)c2ccccc2)CC1 (stereo not drawn),-69.6%
21,COc1cc(CN2CCN(C(=O)CC(C)C)CC2)c([N+](=O)[O-])cc1OC,8.77%
22,CC(C)(C)c1nc(CN2CCCCC2)cc(CN2CCCCC2)c1O,-24.2%
23,Cc1c(CN2CCC(CO)(CCOc3ccccc3)CC2)c(=O)n(-c2ccccc2)n1C,-5.7%

row,SMILES,"hERG current change (%, negative = inhibition) at 10uM"
1,Cc1nn(C)c(C)c1S(=O)(=O)N(CC(=O)NCc1cccs1)c1ccc(C(C)C)cc1,9.79%
2,CCN1CCN(CCOc2cccc(Oc3ccccc3)c2)CC1.O=C(O)C(=O)O,-61.1%
3,CCOc1cc(S(=O)(=O)NCC2CCCO2)ccc1F (stereo not drawn),13.8%
4,CN1CCN(CCNC(=O)c2ccc3nc(-c4ccc(F)cc4)c(-c4ccc(F)cc4)nc3c2)CC1,-50.6%
5,CN(CC(=O)Nc1cccc(F)c1)C(=O)CCC1CCCCC1,17.7%
6,COc1ccc([N+](=O)[O-])cc1NS(=O)(=O)c1ccccc1,8.94%
7,Cc1ccc(NC(=O)CC2S/C(=N/N=C3/NC(=O)CS3)NC2=O)cc1 (stereo not drawn),19.5%
8,CCCCCCCNC(=O)C1(CC2CC(c3ccc(Cl)cc3)=NO2)CCN(C(=O)OC(C)(C)C)CC1 (stereo not drawn),21.1%
9,CC(OC(=O)c1cccc([N+](=O)[O-])c1)C(=O)NCc1ccc2c(c1)OCO2 (stereo not drawn),-11.4%
10,CCCCn1c(-c2cccc(Br)c2)nc2cc3[nH]c(=O)c(C(C)C)nc3cc21,4.08%
11,CCOC(=O)CSc1nnc(CNc2ccc(Cl)cc2)n1Cc1ccccc1,-21.8%
12,CCOC(=O)C1(Cc2ccc(Cl)cc2)CCN(C2CCC2)CC1,-44.9%
13,CSc1cccc(NC(=O)OC2CCCCCCCCCCC2)c1,7.83%
14,CC(C)(C)c1ccc(C(=O)NCCC(=O)N2CCCC2)cc1,16.4%
15,O=C(CN1C(=O)CC(c2ccco2)Sc2ccccc21)Nc1ccccc1F (stereo not drawn),-39.3%
16,O=C(c1cccnc1)c1ncc(C(F)(F)F)cc1Cl,-3.33%
17,O=C(Nc1nc(-c2ccc(F)cc2)cs1)c1cccc(N2C(=O)CCC2=O)c1,9.67%
18,CCOC(=O)c1sc(=S)n(-c2ccccc2Cl)c1C,-13.8%
19,Cc1ccccc1-n1c(SC(C)C(N)=O)nnc1-c1cccnc1 (stereo not drawn),-6.92%
20,O=C(Nc1ccc2snnc2c1)N1CCN(c2ccccc2)CC1,-57.2%
21,O=C(Nc1ccccn1)C1CCN(C(=O)c2ccc(F)cc2)CC1,3.81%
